In PubChem BioAssay AID1159580 (chemical genetic matrix, 2015):
The campaign covered roughly 5,500 compounds. About 2,000 (36%) were called active. Roughly 18% stayed inconclusive and do not appear here. Cut-off read from the data, not from the text of the source: active = normalized growth mostly below about 0.91 (no sharp cut-off); inconclusive = no clear call, values can overlap the other calls; inactive = mostly above about 0.92. This is one part of the list.

Experiment: chemical genetic growth profiling, strain panel (AID 1159580);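 note: tested at 20 µM; growth read once vehicle control cultures reached saturation at 30 °C; 1 = growth at the plate median or of vehicle wells; lower values mean less growth of the strain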
Conditions: S. cerevisiae deletion strains, growth OD

Measured: normalized growth

O=C(/C=C/c1ccccc1)O[C@H]1C[C@@H](O)[C@]2(O)C=CO[C@@H](O[C@@H]3O[C@H](CO)[C@@H](O)[C@H](O)[C@H]3O)[C@H]12
inactive: locus YAL021C, strain ccr4, hits give low values 0.996 | locus YAL026C, strain drs2, hits give low values 1.03 | locus YAL030W, strain snc1, hits give low values 1.03 | locus YBL061C, strain skt5, hits give low values 1.02 | locus YBR009C, strain hhf1, hits give low values 1.05 | locus YBR023C, strain chs3, hits give low values 1.02 | locus YBR171W, strain sec66, hits give low values 1.03 | locus YBR231C, strain swc5, hits give low values 1.03 | locus YBR279W, strain paf1, hits give low values 1.02 | locus YCL011C, strain gbp2, hits give low values 1.02 | locus YCL016C, strain dcc1, hits give low values 1.03 | locus YCL061C, strain MRC1, hits give low values 1.02 | locus YCL069W, strain vba3, hits give low values 1.03 | locus YCR088W, strain abp1, hits give low values 1.02 | locus YDL005C, strain med2, hits give low values 1.02 | locus YDL040C, strain nat1, hits give low values 1.03 | locus YDR001C, strain nth1, hits give low values 1.02 | locus YDR069C, strain doa4, hits give low values 1.03 | locus YDR137W, strain rgp1, hits give low values 1.03 | locus YDR159W, strain sac3, hits give low values 1.05 | locus YDR195W, strain ref2 1.01 | locus YDR297W, strain sur2, hits give low values 1.02 | locus YDR334W, strain swr1, hits give low values 1.03 | locus YDR335W, strain msn5, hits give low values 1.02 | locus YDR392W, strain spt3, hits give low values 0.927 | locus YEL003W, strain gim4, hits give low values 1.03 | locus YEL037C, strain rad23, hits give low values 1.02 | locus YEL061C, strain CIN8 (second series), hits give low values 1.01 | locus YER015W, strain faa2, hits give low values 1.02 | locus YER016W, strain bim1, hits give low values 1.03 | locus YER111C, strain swi4, hits give low values 1.03 | locus YER155C, strain BEM2 (second series), hits give low values 1.04 | locus YFR010W, strain ubp6, hits give low values 1.03 | locus YGL167C, strain pmr1, hits give low values 1.02 | locus YGL173C, strain kem1, hits give low values 1.03 | locus YGL227W, strain vid30, hits give low values 1.03 | locus YGL240W, strain doc1, hits give low values 1.04 | locus YGL253W, strain hxk2, hits give low values 1.03 | locus YHR013C, strain ard1, hits give low values 0.995 | locus YHR027C, strain rpn1, hits give low values 1.03 | locus YHR030C, strain SLT2, hits give low values 0.902 | locus YHR079C, strain IRE1, hits give low values 0.939 | locus YHR142W, strain chs7, hits give low values 0.998 | locus YJL092W, strain hpr5, hits give low values 1.02 | locus YJL095W, strain BCK1 (second series), hits give low values 1.03 | locus YJL095W, strain BCK1, hits give low values 0.928 | locus YJL115W, strain asf1, hits give low values 1.03 | locus YJL129C, strain trk1, hits give low values 1.01 | locus YJL154C, strain vps35, hits give low values 1.02 | locus YJL164C, strain tpk1, hits give low values 1.01 | locus YJL166W, strain qcr8, hits give low values 1.03 | locus YJL187C, strain SWE1, hits give low values 1.02 | locus YJR066W, strain TOR1, hits give low values 0.92 | locus YKL160W, strain elf1, hits give low values 0.989 | locus YKR026C, strain gcn3, hits give low values 1.03 | locus YKR091W, strain srl3, hits give low values 1.02 | locus YLL001W, strain dnm1, hits give low values 1.02 | locus YLL026W, hits give low values 1.02 | locus YLL041C, strain sdh2, hits give low values 1.02 | locus YLR027C, strain aat2, hits give low values 1.02 | locus YLR113W, strain HOG1, hits give low values 0.878 | locus YLR221C, strain rsa3, hits give low values 1 | locus YLR258W, strain gsy2, hits give low values 1.05 | locus YLR262C, strain YPT6 (second series), hits give low values 1.04 | locus YLR320W, strain mms22, hits give low values 1.02 | locus YLR342W, strain FKS1, hits give low values 1.02 | locus YLR357W, strain rsc2, hits give low values 1.02 | locus YLR370C, strain arc18, hits give low values 1.02 | locus YLR384C, strain iki3, hits give low values 1.03 | locus YML120C, strain ndi1, hits give low values 0.999 | locus YMR058W, strain fet3, hits give low values 1.02 | locus YMR125W, strain sto1, hits give low values 1.03 | locus YMR129W, hits give low values 1.02 | locus YMR205C, strain PFK2, hits give low values 1.06 | locus YMR231W, strain pep5, hits give low values 1.03 | locus YNL071W, strain lat1, hits give low values 1.02 | locus YNL183C, strain NPR1, hits give low values 0.951 | locus YNL209W, strain ssb2, hits give low values 1.02 | locus YNL248C, strain rpa49, hits give low values 0.992 | locus YNL322C, strain KRE1 (second series), hits give low values 1.03 | locus YNR049C, strain mso1, hits give low values 1.03 | locus YOR001W, strain rrp6, hits give low values 1 | locus YOR070C, strain gyp1, hits give low values 1.03 | locus YOR080W, strain dia2, hits give low values 1.03 | locus YOR083W, strain WHI5, hits give low values 0.986 | locus YOR106W, strain vam3, hits give low values 1.01 | locus YOR231W, strain MKK1, hits give low values 0.938 | locus YOR265W, strain rbl2, hits give low values 1.02 | locus YOR270C, strain vph1, hits give low values 1.03 | locus YOR290C, strain snf2, hits give low values 0.969 | locus YPL051W, strain arl3, hits give low values 1.01 | locus YPL078C, strain atp4, hits give low values 0.996 | locus YPL106C, strain sse1, hits give low values 1.04 | locus YPL240C, strain hsp82, hits give low values 1.02 | locus YPL256C, strain CLN2, hits give low values 0.943
